Rows were chosen to be rich in hits. Some 9.9% of all compounds tested hit in one or more screens of this group.
SW480 rerep: inducers of DNA re-replication in SW480 colon cancer cells; 1.8% of 340,000 active; SW480 DNA re-replication, Hoechst DNA content imaging, 48 h; Potency, µM (top dose mostly 46.1 µM), most hits filed as activators; also: nearly all actives have a fitted effect of over 55% in size
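Compounds, transferred as 23 nL by pin tool, were incubated with cells for 48 hr; DNA content per nucleus was then quantified by Hoechst staining and fluorescence plate imaging.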
KB-V1 cytotox: KB-V1 MDR subline cytotoxicity | Potency, µM (series often up to 46.1 µM), usual class: cytotoxic | AID 1347076 | KB-V1 MDR cells viability, CellTiter-Glo, 72 h | 3.4% of 400,000 active; also: nearly all actives have a fitted effect of over 60% in size
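Cytotoxicity toward P-gp-expressing KB-V1 cells was determined as loss of CellTiter-Glo luminescence after 72 h at 37 degrees C. Compounds were tested in quantitative HTS format across a concentration range, with curves fitted to normalized data.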
MCF10A rerep: inducers of DNA re-replication in MCF 10A breast cells; MCF 10A DNA re-replication, Hoechst nuclear intensity, 48 h; Potency, µM (titrated, usually from 46.1 µM), actives largely listed as activators; 2.9% of 350,000 active; AID 624296; also: nearly all actives have a fitted effect of over 50% in size
IL-1B inflam inh: inflammasome signaling inhibition, IL-1 beta readout; THP-1 LPS/ATP IL-1B secretion, AlphaLISA, 16 h; stronger effect = lower value; activity change, % at 57.5 µM; 4.7% of 360,000 active; AID 743279; in the data active = activity change below about -50%; inconclusive = mostly about -30% to -49%
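Secreted IL-1B measured by AlphaLISA bead assay after 16 h compound exposure of THP-1 cells; compounds (final up to 57.5 uM) added 1 h before LPS (250 ng/mL) and ATP (1.25 mM) stimulation; lower signal means less secretion.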
KB-3-1 tox: KB-3-1 parental cell cytotoxicity | 1.4% of 400,000 active | Potency, µM (highest dose often 46.1 µM), hits mostly cytotoxic | KB-3-1 viability, CellTiter-Glo ATP luminescence, 72 h | AID 1347075; also: nearly all actives have a fitted effect of over 60% in size
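Cells are dispensed, compounds pinned in, plates held at 37 °C for 72 h, then CellTiter-Glo is added and luminescence read after 10 minutes. Cell line: parental KB-3-1 in phenol-red-free DMEM, 10% FBS.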
Of the large screens only hits and unclear results are named; the others gave an inactive call. Unless noted, calls follow the shape of the dose curve; as a rule, active = well fitted curve in the direction sought with a large enough effect; inconclusive = small, poorly fitted or top-dose-only effect, or another doubt; inactive = no such curve, though single readings can be large; an effect the other way counts as inactive or inconclusive.

COc1cc(NCc2ccccc2O)c2ncccc2c1	MCF10A rerep 20.6µM
Cc1ccccc1-n1nc(CSc2nc3ccccc3[nH]2)c(-c2ccccc2)c1N	KB-V1 cytotox 18µM, KB-3-1 tox inconclusive
CC(=O)Nc1ccc(Nc2c([N+](=O)[O-])c(=O)n(-c3ccccc3)c3ccccc23)cc1	none
CCC1=NN(C(=O)Cc2ccc(OC)c(OC)c2)C(O)(C(F)(F)F)C1 (stereo not drawn)	KB-V1 cytotox 14.6µM
CC(=O)Nc1ccc(N2CCN(C(=O)c3cccs3)CC2)cc1	none
CCCCCCCC#Cc1ccccc1/C=N/S(=O)c1ccc(C)cc1 (stereo not drawn)	none
CNC(=O)c1c(NC(=O)c2ccc(S(=O)(=O)N3CCCCC3)cc2)sc2c1CCN(C(C)C)C2	SW480 rerep inconclusive
O=C(Nc1ccccc1)N1CCc2c([nH]c3ccccc23)C1C(F)(F)F (stereo not drawn)	SW480 rerep inconclusive, KB-V1 cytotox inconclusive, MCF10A rerep inconclusive, IL-1B inflam inh -92.5
O=C(/C=C/c1ccco1)Nc1cccnc1	none
COc1ccc(-c2nnc(OCc3ccccc3)c3ccccc23)cc1	KB-V1 cytotox inconclusive, IL-1B inflam inh -87, KB-3-1 tox inconclusive
Cc1ccc(N=c2c([N+](=O)[O-])nn(-c3ccccc3)n2O)c(C)c1	SW480 rerep inconclusive, MCF10A rerep 10µM, KB-3-1 tox inconclusive
O=C(N/N=C/c1coc2ccc(Cl)cc2c1=O)c1cc(O)cc(O)c1	none
C=CCn1c(N2CCCCCC2)nc2c1c(=O)n(C)c(=O)n2C	KB-V1 cytotox 16µM
COc1cc(CNC2CCCCCCC2)c(Br)cc1OCCO	IL-1B inflam inh inconclusive
C=CCNc1nc(C(=O)OCC(=O)Nc2c(Cl)cccc2C(F)(F)F)cs1	KB-V1 cytotox inconclusive
Cc1ccc(S(=O)(=O)N(c2cccc(C(F)(F)F)c2)C2C=CS(=O)(=O)C2)cc1 (stereo not drawn)	SW480 rerep inconclusive, MCF10A rerep 23µM, IL-1B inflam inh -91
COc1ccc2nc(NC(=O)Nc3ccccc3)sc2c1	MCF10A rerep inconclusive, IL-1B inflam inh -60.0
O=C1SCCN1N=Cc1ccc([N+](=O)[O-])o1	SW480 rerep inconclusive, KB-V1 cytotox inconclusive, MCF10A rerep inconclusive, KB-3-1 tox inconclusive
CCN(CC)CCNC(=O)c1ccc(NC(=O)c2ccccc2-c2ccc(C(F)(F)F)cc2)cc1	SW480 rerep inconclusive, MCF10A rerep 20.6µM, IL-1B inflam inh -66.9
CCN(CC)CCNC(=O)c1ccc(NC(=O)Cc2ccccc2F)cc1	MCF10A rerep inconclusive
O=[N+]([O-])c1cc(S(=O)(=O)C(F)(F)F)ccc1Sc1nc2ccccc2s1	SW480 rerep 13µM, KB-V1 cytotox inconclusive, MCF10A rerep inconclusive, IL-1B inflam inh -121, KB-3-1 tox 3.3µM
CCOC(=O)c1c(NC(=O)CN2C(=O)C(=O)N(C(C)C)C2=O)sc(C)c1CC	none
COc1cc(Br)c(C2CC(=O)Nc3cc4c(cc32)OCCO4)cc1OC (stereo not drawn)	KB-V1 cytotox inconclusive (no result: SW480 rerep, MCF10A rerep, IL-1B inflam inh)
Cc1ccccc1NS(=O)(=O)c1ccc(Br)s1	KB-V1 cytotox inconclusive (no result: SW480 rerep, MCF10A rerep, IL-1B inflam inh)
CC1(C(=O)Nc2cccc(-n3cnnn3)c2)Cc2ccccc2C(=O)O1 (stereo not drawn)	KB-V1 cytotox 12µM
CCOc1ccccc1C(=O)N/N=C/c1coc2ccc(Cl)cc2c1=O	SW480 rerep 15µM, MCF10A rerep 15µM, KB-3-1 tox inconclusive
CCc1nc2ccc(C(=O)NCCCn3ccnc3)cn2c1N(C)Cc1cc2ccccc2s1	IL-1B inflam inh inconclusive (no result: SW480 rerep, MCF10A rerep)
Nc1nc(SCC(=O)Nc2cc(Cl)c(Cl)cc2Cl)n[nH]1	IL-1B inflam inh -51.9
O=C(NC(NC(=S)N1CCOCC1)C(Cl)(Cl)Cl)c1cccc2ccccc12 (stereo not drawn)	KB-V1 cytotox 16µM
Cc1ccc(-n2c(-c3ccccc3)c[n+]3c2CCc2ccccc2-3)c(C)c1	IL-1B inflam inh -99, KB-3-1 tox 4.6µM
CCCCCCCCN1C(=O)[C@H](CC(=O)N2CCOCC2)C[C@@]2(C(=O)OCC)CCCC=C12	KB-3-1 tox inconclusive (no result: SW480 rerep, MCF10A rerep)
CCc1ccc(-c2cc(C(=O)O)c3ccccc3n2)s1	SW480 rerep inconclusive
Cc1cc(C)n(CC(=O)N/N=C/c2cc(Br)cc([N+](=O)[O-])c2O)n1	MCF10A rerep inconclusive
O=C(NC1CC1)c1sc2cc(Cl)ccc2c1Cl	KB-V1 cytotox inconclusive
OCC1(Cc2cccc(C(F)(F)F)c2)CCN(Cc2cc3ccccc3o2)CC1	SW480 rerep inconclusive, KB-V1 cytotox inconclusive, MCF10A rerep 23µM, IL-1B inflam inh -136, KB-3-1 tox inconclusive
CC(C)CCNC(=O)C1CC(c2ccccc2[N+](=O)[O-])=NO1 (stereo not drawn)	none
C(=Cc1cnnc2ccccc12)c1ccccc1	KB-V1 cytotox inconclusive, IL-1B inflam inh -63
CN1CCC2(CC1)N=C(c1ccc(F)cc1)C(=S)N2C(=O)c1ccc(C(C)(C)C)cc1	KB-V1 cytotox inconclusive, MCF10A rerep 8.2µM, IL-1B inflam inh inconclusive, KB-3-1 tox inconclusive
Cc1oc(-c2ccc(-c3ccccc3)cc2)nc1CN1CCN(CC(=O)N(C)C)CC1	none
Cc1ccc(C(=O)Nc2ccccc2N2CCCC2)cc1	none
CCCCc1ccc(S(=O)(=O)NC(=O)C2(C)CCN2C(=O)CCc2cccs2)cc1 (stereo not drawn)	none (no result: SW480 rerep, MCF10A rerep)
COC(=O)c1ccc(-c2ccc(/C=N/N3C(=O)C4C5C=CC(C6CC56)C4C3=O)o2)cc1 (stereo not drawn)	MCF10A rerep inconclusive, IL-1B inflam inh -57
COc1ccc2oc(C)c(C(=O)c3ccccc3)c2c1	none (no result: IL-1B inflam inh)
Cc1nc2c(OCc3ccc(F)c(F)c3)cccn2c1N(C)C(=O)CCC1CCCC1	none (no result: SW480 rerep, MCF10A rerep)
CCOc1ccc(-c2nnc3sc(-c4ccccc4OC)nn23)cc1	none
COc1ccc(OC)c(NC2=C(Cl)C(=O)N(Cc3ccccc3)C2=O)c1	MCF10A rerep inconclusive, IL-1B inflam inh -164.8
COc1ccc2nc(-c3ccccc3)cc(OC)c2c1	KB-V1 cytotox inconclusive, MCF10A rerep inconclusive, IL-1B inflam inh -79.8
Cc1ccc(S(=O)(=O)NCc2ccccc2)cc1C(=O)N1CCCCCCC1	SW480 rerep inconclusive, KB-V1 cytotox 9.2µM
O=C(O)CCSc1nnc(CNc2ccc(Cl)cc2)n1Cc1ccccc1	SW480 rerep 0.231µM
CC(C)c1nnc(NC(=O)CCS(=O)(=O)c2nc(-c3cccs3)cc(C(F)(F)F)n2)s1	SW480 rerep inconclusive, MCF10A rerep 3.66µM, IL-1B inflam inh -110.4
O=C(c1ccc(Cl)c(S(=O)(=O)N2CCOCC2)c1)N1CCc2ccccc2C1	KB-V1 cytotox 3.66µM, IL-1B inflam inh -63.7, KB-3-1 tox 20.6µM

From PubChem BioAssay
